This is an account of results in PubChem BioAssay.

The test system of experiment [1] is TRPC4 beta (transient receptor potential cation channel C4), mouse. The experiment in a line: activators of mouse TRPC4 channel, confirmation, cell-based, Fluo4 calcium, HEK293 TRPC4beta/mu-opioid, duplicates, 10 µM (AID 2426). Conditions: Fluo4 calcium fluorescence, at 10 µM; hits give high values.
The test system of experiment [2] is transient receptor potential cation channel C4 beta (TRPC4), mouse. In words: activators of mouse TRPC4 channel, confirmation, cell-based, second round, Fluo4, HEK293 TRPC4beta/mu-opioid, 1 µM (AID 2461;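 active = primary screen active and over 50% activation in each of two duplicate runs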). The following applies: Fluo4 calcium fluorescence, at 1 µM; hits give high values.
Experiment [3] deals with TRPC4 (transient receptor potential cation channel C4 beta), mouse. The experiment in a line: positive allosteric modulators of mouse TRPC4, confirmation, cell-based, second round, Fluo-4, HEK293 TRPC4beta/mu-opioid, 1 µM (AID 2554;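 active = primary screen hit whose fluorescence ratio, in both repeats, exceeds the weak agonist control mean by 3 SD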). The following applies: DAMGO EC20, Fluo-4 calcium flux, at 1 µM; hits give high values. (In general: Calcium flux is commonly read through the fluorescence of an indicator in the cells.)

Experiment [4] deals with TRPC4 beta (transient receptor potential cation channel C4), mouse. The experiment in a line: positive allosteric modulators of mouse TRPC4, confirmation, cell-based, Fluo-4, HEK293 TRPC4beta/mu-opioid (AID 2555;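 active = primary screen hit whose calcium fluorescence ratio, in both repeats, exceeds the weak agonist control mean by 3 SD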). Conditions: DAMGO EC20, Fluo-4 calcium flux, at 10 µM; hits give high values.
Experiment [5] has as its target Short transient receptor potential channel 4 (Mus musculus) (UniProt Q9QUQ5). The experiment in a line: inhibitors of mouse TRPC4 channel, confirmation, cell-based, Fluo4, HEK293 TRPC4beta/mu-opioid (AID 2636;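 active = calcium signal cut by more than 3 SD below the full-agonist control yet still positive, in both repeats and the earlier primary screen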). The following applies: DAMGO, Fluo4 calcium flux, at 10 µM; hits give high values.
Experiment [6] shares this target. The experiment in a line: inhibitors of mouse TRPC4 channel, confirmation, cell-based, second round, Fluo4, HEK293 TRPC4beta/mu-opioid, 1 µM (AID 2637;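 active = calcium signal ratio cut to more than 3 SD under the fully stimulated control mean yet still positive, in both repeats and the primary screen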). Conditions: Fluo4 calcium flux, DAMGO, at 1 µM; hits give high values.
The target is the same in experiment [7]. The experiment in a line: mouse TRPC4 channel activators, dose response, cell-based, HEK293 TRPC4/mu-opioid, Fluo-4 calcium (AID 434937;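 active = primary screen activator hit with a dose response curve and TRPC4 channel activation at any tested dose; inactive = no activation, no dose response, or not a primary hit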).
For experiment [8] the target is unchanged. The experiment in a line: TRPC4 positive allosteric modulators, dose response, cell-based, HEK293 TRPC4/mu-opioid, Fluo-4 calcium, EC20 DAMGO (AID 434941;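 active = earlier screen potentiator hit that boosts the TRPC4 ion channel at some dose, with a dose response; inactive = no potentiation, no dose response, or not a prior hit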;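 note: calcium entry triggered by an EC20 dose of DAMGO at the co-expressed mu-opioid receptor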).
The target is the same in experiment [9]. In words: mouse TRPC4 channel inhibitors, dose response, cell-based, HEK293 TRPC4/mu-opioid, Fluo-4 calcium (AID 434942;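 active = primary screen inhibitor hit that blocks the TRPC4 channel at some tested dose, yielding a dose curve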).
Experiment [10] deals with Short transient receptor potential channel 6 (Mus musculus) (UniProt Q61143). The experiment in a line: inhibition of mouse TRPC6 channel, confirmation, selectivity assay for TRPC4 inhibitor project, cell-based, HEK293, membrane potential dye, duplicate (AID 434948;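 active = active in primary screen and both duplicates, each dropping signal beyond three positive-control SD with fluorescence still positive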). Conditions: HEK293 TRPC6, membrane potential dye fluorescence, at 10 µM, stimulated with maximal-effect acetylcholine; hits give high values.

For experiment [11] the target is unchanged. In words: activation of mouse TRPC6 channel, confirmation, selectivity assay for TRPC4 activator project, cell-based, HEK293, membrane potential dye, duplicate (AID 434950;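 active = membrane potential signal rise above negative control mean plus 3 SD in both duplicates, also active in the earlier TRPC4 screen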). Conditions: HEK293 TRPC6, membrane potential fluorescence, at 10 µM; hits give high values.
Experiment [12] shares this target. In words: TRPC6 potentiation by TRPC4 potentiator hits, confirmation, selectivity assay for TRPC4 potentiator project, HEK293 cells, membrane potential dye, duplicate (AID 434952;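 active = compound raising the membrane signal above positive-control mean plus 3 SD in both repeats, and a primary screen hit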). Conditions: HEK293 TRPC6, membrane potential dye fluorescence, at 10 µM, maximal acetylcholine added after compound; hits give high values.
In experiment [13] the target is Short transient receptor potential channel 4 (Mus musculus) (UniProt Q9QUQ5). The experiment in a line: calcium flux activators in TRPC4/5HT1a cells, counter-screen for TRPC4 activator project, cell-based, second counter screen, HEK293 TRPC4/5HT1a, Fluo-4 (AID 434977;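 active = calcium signal rise above buffer-control mean plus 5 SD in both duplicates, and also a hit in the primary screen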). Conditions: Fluo-4 calcium flux, at 10 µM; hits give high values.
Experiment [14] is described as follows: calcium flux inhibitors in TRPC4/5HT1a cells, confirmation, counter-screen for TRPC4 inhibitor project, cell-based, second counter screen, HEK293 TRPC4/5HT1a, Fluo-4 (AID 434978;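 active = primary screen active whose calcium signal fell more than 3 SD beyond the full-serotonin control mean in both duplicate plates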;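 note: serotonin given first at submaximal then at maximal dose after compound preincubation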). Conditions: Fluo-4 calcium flux, at 10 µM, serotonin added to trigger calcium flux; hits give high values.
Experiment [15] relates to TRPC4 (mouse), co-expressed with 5HT1a in HEK293. The experiment in a line: calcium flux potentiators in TRPC4/5HT1a cells, confirmation, counter-screen for TRPC4 potentiator project, cell-based, second counter screen, HEK293 TRPC4/5HT1a, Fluo-4 (AID 434979;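 active = signal rise over 3 SD above mean of control wells given weak agonist, in both repeats and first screen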). Conditions: Fluo-4 calcium flux, at 10 µM, serotonin added at its EC20 dose; hits give high values.
Experiment [16] can be described thus: calcium flux activation in mu-opioid HEK293 cells, confirmation, counter-screen for TRPC4 activator project, cell-based, HEK293 mu-opioid receptor line (AID 449723;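 active = hit in primary screen, with calcium signal over 5 SD above buffer well mean in both duplicates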;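 note: counter screen cells carry the mu-opioid receptor alone and lack TRPC4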). Conditions: Fluo-4 calcium fluorescence, at 10 µM; hits give high values.
Experiment [17] in a line: calcium flux enhancement in mu-opioid HEK293 cells, confirmation, counter-screen for TRPC4 allosteric potentiator project, cell-based, HEK293 mu-opioid receptor line (AID 449724;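 active = calcium signal rise more than 3 SD above the low-dose agonist control mean, in both duplicate plates and the primary screen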;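 note: HEK293 cells carrying mu-opioid receptor only with no TRPC4 channel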). Conditions: Fluo-4 calcium flux, at 10 µM, compound added before EC20 DAMGO stimulus; hits give high values.

For part of these data: Results with a measured potency or affinity are listed apart. The source made the active and inactive calls.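 Rule for the calls, unless noted: active = fluorescence ratio normalized to control raised more than 50% in primary screen plus both repeat runs; inactive = the rest.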

Short transient receptor potential channel 6 (Mus musculus), sequence (Q61143 whole entry, looked up): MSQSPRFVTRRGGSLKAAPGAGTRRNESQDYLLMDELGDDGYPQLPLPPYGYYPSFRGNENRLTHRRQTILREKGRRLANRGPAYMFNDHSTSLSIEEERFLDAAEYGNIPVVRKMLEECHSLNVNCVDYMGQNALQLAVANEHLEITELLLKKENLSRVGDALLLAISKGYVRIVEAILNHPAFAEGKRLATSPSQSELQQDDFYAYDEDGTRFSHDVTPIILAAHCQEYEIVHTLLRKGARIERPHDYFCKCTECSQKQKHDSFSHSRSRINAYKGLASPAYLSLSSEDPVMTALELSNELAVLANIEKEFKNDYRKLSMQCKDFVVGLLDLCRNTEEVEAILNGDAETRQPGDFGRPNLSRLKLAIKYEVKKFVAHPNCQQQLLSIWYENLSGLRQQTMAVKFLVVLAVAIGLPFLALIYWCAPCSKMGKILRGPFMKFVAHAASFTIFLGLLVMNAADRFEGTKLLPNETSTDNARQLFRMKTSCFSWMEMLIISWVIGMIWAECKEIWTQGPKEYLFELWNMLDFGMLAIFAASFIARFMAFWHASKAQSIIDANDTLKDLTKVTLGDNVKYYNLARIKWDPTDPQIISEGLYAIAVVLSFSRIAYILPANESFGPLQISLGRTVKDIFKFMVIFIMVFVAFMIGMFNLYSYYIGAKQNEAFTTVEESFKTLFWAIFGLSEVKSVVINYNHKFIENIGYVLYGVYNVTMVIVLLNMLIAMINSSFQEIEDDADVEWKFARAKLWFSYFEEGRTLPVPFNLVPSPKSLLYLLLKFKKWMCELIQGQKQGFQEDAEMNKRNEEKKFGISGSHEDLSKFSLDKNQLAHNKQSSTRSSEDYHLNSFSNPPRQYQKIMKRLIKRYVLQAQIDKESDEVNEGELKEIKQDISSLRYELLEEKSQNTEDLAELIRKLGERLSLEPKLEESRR
Short transient receptor potential channel 4 (Mus musculus), sequence (Q9QUQ5 whole entry, looked up): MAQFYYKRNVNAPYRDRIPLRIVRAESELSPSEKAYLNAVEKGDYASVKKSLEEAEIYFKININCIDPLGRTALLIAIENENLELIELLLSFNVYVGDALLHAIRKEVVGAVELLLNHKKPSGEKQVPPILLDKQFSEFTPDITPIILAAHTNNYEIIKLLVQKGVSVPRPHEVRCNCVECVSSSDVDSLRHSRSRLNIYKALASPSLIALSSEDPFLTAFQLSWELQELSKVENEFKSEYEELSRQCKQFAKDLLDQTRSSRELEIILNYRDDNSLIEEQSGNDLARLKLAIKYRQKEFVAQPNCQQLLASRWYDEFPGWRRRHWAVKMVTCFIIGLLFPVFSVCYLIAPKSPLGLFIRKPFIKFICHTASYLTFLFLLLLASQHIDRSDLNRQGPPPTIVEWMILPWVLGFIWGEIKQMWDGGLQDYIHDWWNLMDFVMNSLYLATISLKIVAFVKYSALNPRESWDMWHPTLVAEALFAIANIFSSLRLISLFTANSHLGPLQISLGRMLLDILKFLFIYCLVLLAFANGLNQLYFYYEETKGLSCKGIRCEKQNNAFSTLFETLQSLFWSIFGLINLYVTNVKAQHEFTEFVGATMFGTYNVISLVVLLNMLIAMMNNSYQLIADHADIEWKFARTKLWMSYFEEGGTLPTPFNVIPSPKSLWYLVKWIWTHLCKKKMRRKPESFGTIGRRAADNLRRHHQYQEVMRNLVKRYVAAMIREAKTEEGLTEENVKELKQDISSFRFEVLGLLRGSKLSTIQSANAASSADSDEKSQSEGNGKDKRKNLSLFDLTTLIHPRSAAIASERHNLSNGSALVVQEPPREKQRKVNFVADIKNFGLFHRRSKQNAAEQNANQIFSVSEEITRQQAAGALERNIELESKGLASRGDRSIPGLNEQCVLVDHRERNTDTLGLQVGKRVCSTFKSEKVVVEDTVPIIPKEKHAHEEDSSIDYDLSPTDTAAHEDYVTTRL

In the case of `O=C(NCCCN1CCN(CCCNC(=O)c2cccc(Cl)c2)CC1)c1cccc(Cl)c1`, the outcome in experiment [1], in experiment [2], in experiment [4], in experiment [5], in experiment [6] and in [7] was inactive. For the same compound, the result in experiment [8], in experiment [9], in experiment [10], in [11], in experiment [12] and in experiment [13] was inactive. In addition, the result in experiment [14], in [16] and in [17] was inactive. The figures for the potentiation in experiment [3] and in experiment [15] were 22% (active) and 11.3% (active), respectively.
Regarding `O=C(NCCCN1CCCC1=O)c1ccc(CNS(=O)(=O)c2ccc(F)cc2)cc1`, the result in [1], in experiment [2], in experiment [3], in [4], in experiment [5] and in [6] was inactive. Moreover, the outcome in [7], in experiment [8], in experiment [9], in experiment [10], in experiment [11] and in [12] was inactive. Further, the outcome in experiment [13], in [14], in experiment [16] and in experiment [17] was inactive. Further, the potentiation in experiment [15] is 14.7% (active).
`CCN1CCN(c2nc(C)c3c(n2)CC(C)CC3=O)CC1` (stereo not given): the result in [1], in experiment [2], in [3], in experiment [4], in [5] and in experiment [6] was inactive. The result in experiment [7], in experiment [8], in [9], in experiment [10], in experiment [11] and in [12] was inactive. The outcome in experiment [13], in [14], in experiment [16] and in experiment [17] was inactive. Further, the potentiation in [15] is 8.12% (active).
In the case of `CN(C)CCCNc1nc(N)c([N+](=O)[O-])c(NCc2ccccc2)n1`, the outcome in experiment [1], in [2], in experiment [3], in experiment [4], in [5] and in [6] was inactive. Besides, the outcome in [7], in experiment [8], in experiment [9], in [10], in [11] and in experiment [12] was inactive. For the same compound, the result in [13], in experiment [14], in experiment [15], in [16] and in experiment [17] was inactive.
For the compound `COc1ccc(C(=O)c2no[n+]([O-])c2C(=O)c2ccc(OC)cc2)cc1`, the result in experiment [1], in experiment [2], in experiment [5], in experiment [6], in experiment [7] and in [8] was inactive. The outcome in [9], in [10], in experiment [11], in experiment [12], in experiment [13] and in experiment [14] was inactive. The result in experiment [16] and in [17] was inactive. Besides, the figures for the potentiation in experiment [3], in [4] and in experiment [15] were 9% (active), 50% (active) and 51.2% (active), respectively.
For the compound `Cc1cc(N2CCOCC2)nc(NCc2ccccc2)n1`, the result in experiment [1], in experiment [2], in [3], in experiment [4], in [5] and in experiment [6] was inactive. The outcome in experiment [7], in [8], in experiment [9], in experiment [10], in [11] and in experiment [12] was inactive. In addition, the outcome in [13], in experiment [14], in experiment [15], in [16] and in experiment [17] was inactive.
Consider `O=C(C[n+]1cc(-c2ccc(Br)cc2)n2c1CCCCC2)c1ccccc1`, for which the result in experiment [1], in experiment [2], in experiment [3], in [4], in experiment [5] and in experiment [6] was inactive. Further, the outcome in experiment [7], in [8], in [9], in [10], in [11] and in experiment [12] was inactive. The result in [13], in experiment [14], in [15], in experiment [16] and in experiment [17] was inactive.
Regarding `O=C(O)c1nn(CC(=O)N2CCN(c3ncc(C(F)(F)F)cc3Cl)CC2)c(=O)c2ccccc12`, the result in experiment [1], in [2], in experiment [3], in experiment [4], in experiment [5] and in experiment [6] was inactive. Moreover, the result in [7], in experiment [8], in experiment [9], in experiment [10], in experiment [11] and in [12] was inactive. Further, the outcome in [13], in experiment [14], in experiment [15], in experiment [16] and in [17] was inactive.
On to `C#CC[N+]1(CC#Cc2cccc3ccccc23)CCOCC1`, for which the outcome in experiment [1], in experiment [2], in experiment [3], in experiment [5], in [6] and in experiment [7] was inactive. Also, the result in experiment [8], in experiment [9], in experiment [10], in experiment [11], in [12] and in experiment [13] was inactive. The outcome in experiment [14], in experiment [16] and in experiment [17] was inactive. For the same compound, the potentiation in experiment [4] was 22% (active); in [15] it was 26.3% (active).
Regarding `CN(C)CCOC(=O)C1(c2ccccc2)CCOCC1`, the result in experiment [1], in experiment [2], in experiment [3], in experiment [5], in experiment [6] and in [7] was inactive. The outcome in [8], in experiment [9], in experiment [10], in [11], in experiment [12] and in experiment [13] was inactive. For the same compound, the result in [14], in experiment [16] and in experiment [17] was inactive. Besides, the potentiation was 8% (active) in [4] and 23.2% (active) in experiment [15].
For the compound `CC(=O)Cn1ncc(N2CCOCC2)cc1=O`, the outcome in experiment [1], in [2], in experiment [3], in [4], in experiment [5] and in experiment [6] was inactive. For the same compound, the outcome in [7], in experiment [8], in experiment [9], in experiment [10], in [11] and in experiment [12] was inactive. In addition, the outcome in [13], in experiment [14], in experiment [15], in [16] and in experiment [17] was inactive.
For `CCOC(=O)c1c(C(F)(F)C(F)(F)C(F)(F)C(F)(F)F)n[nH]c1C`, the outcome in experiment [1], in [2], in [3], in experiment [4], in experiment [5] and in experiment [6] was inactive. Also, the outcome in experiment [7], in experiment [8], in experiment [9], in experiment [10], in experiment [11] and in [12] was inactive. In addition, the outcome in experiment [13], in experiment [14], in [15], in [16] and in experiment [17] was inactive.
As to `CCCCN(C)CCNC(=O)c1c[nH]c2ccc(S(=O)(=O)N(CC)CC)cc2c1=O`, the outcome in experiment [1], in experiment [2], in experiment [3], in [5], in experiment [6] and in [7] was inactive. Further, the result in [8], in experiment [9], in experiment [10], in experiment [11], in experiment [12] and in [13] was inactive. Also, the result in [14], in [16] and in experiment [17] was inactive. The potentiation is 46% (active) in experiment [4] and 26.4% (active) in [15].
Consider `O=C(c1cc2cc(Br)cc(Br)c2oc1=O)N1CCCC1`, for which the outcome in experiment [1], in experiment [2], in [3], in experiment [4], in [5] and in experiment [6] was inactive. Further, the outcome in experiment [7], in [8], in [9], in experiment [10], in experiment [11] and in [12] was inactive. The result in experiment [13], in experiment [14], in experiment [16] and in experiment [17] was inactive. The potentiation in [15] was 15.8% (active).
In the case of `Cc1cc(C)cc(N(CC(=O)Nc2ccc(C)cc2Cl)S(=O)(=O)c2c(C)[nH]c(=O)[nH]c2=O)c1`, the result in experiment [1], in experiment [2], in experiment [3], in experiment [5], in [6] and in [7] was inactive. For the same compound, the result in [8], in experiment [9], in experiment [10], in experiment [11], in experiment [12] and in [13] was inactive. For the same compound, the result in experiment [14], in [16] and in experiment [17] was inactive. Moreover, the potentiation in experiment [4] was 23% (active); in experiment [15], 78.6% (active).
